The values that follow come from PubChem BioAssay (NCI).

The panel holds about 83,000 compounds, 20% with a hit somewhere; the sample as a whole holds those more often.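 Compound tested at a single concentration for 48 hours in 96-well plates; a percent growth value below 10 was scored as active.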 The source made the active and inactive calls.

In this assay the test system is HL-60(TB) leukemia. Briefly: NCI-60 one-dose screen, 48 h (100 = growth as untreated, 0 = no growth, -100 = all killed). As to conditions: 10 µM unless noted.
For the molecule `C=CCOc1ccc2c(C)cc(=O)oc2c1`, the growth was 118% (inactive).
On to `Cc1[nH]c(-c2nc3ccccc3[nH]2)c(C)c1C(=O)N1CCc2sccc2C1`, for which the growth was 99.3% (inactive).
As to `CCOC(=O)CC1C(CNC(=O)NC)OC(n2cnc3c(NC(=O)Nc4ccccc4)ncnc32)C1O[Si](C)(C)C(C)(C)C` (centres undefined), the growth was 44.5% (inactive).
In the case of `CCCCCCCCOc1ccc(/C=N/Nc2cc(C)nc3ccc(Br)cc23)cc1`, the growth was 60.4% (inactive).
Then `COc1cc2c(=O)n(CCCN(C)C)c3c4cc5c(cc4ccc3c2cc1OC)OCO5`, with 55% (inactive).
`COc1ccc(OC)c(/C=C/[C@H]2O[C@@H](C)[C@H](O)[C@@H]2O)c1`: the growth was 88.3% (inactive).
As to `CNC(=O)c1cc(Oc2ccc(NC(=O)Nc3cc(C(C)(C)C)nn3-c3ccc4ncccc4c3)c(F)c2)ccn1`, the growth was -43.2% (active).
Regarding `CC1(C)CC[C@]2(C(=O)Nc3ccccn3)CC[C@]3(C)C(=CC[C@@H]4[C@@]5(C)C/C(=C/c6cccnc6)C(=O)C(C)(C)[C@@H]5CC[C@]43C)[C@H]2C1`, the growth was 1.84% (active).
With `N=c1ccccn1CCO`, the growth is 120% (inactive).
As to `NC(N)=NC(N)=Nc1ccccc1-c1ccccc1`, the growth was 108% (inactive).
Turning to `C[C@@H](O)[C@H]1C(=O)N2C(C(=O)O)=C(SC3CN[C@H](C(=O)N(C)C)C3)[C@H](C)[C@H]12` (some centres undefined), the growth was 87% (inactive).
Then `O=c1[nH]nc(-c2ccccc2)c2c(-c3ccccc3)onc12`, with -34% (active); and `CCOc1ccccc1C(=O)OCC(=O)Nc1cccc(S(=O)(=O)N(C)C)c1`, with 86.2% (inactive).
`Nc1c(C(=O)c2ccccc2)sc2nc(-c3cccs3)ccc12`: the growth is 9.36% (active).
